# From PubChem
# The list is not random: actives were taken first. Their share in the collection is about 2.2%.
# mIDH1 inhibitor: inhibitors of human mutant IDH1 R132H | AID 602179 | O75874 | IDH1-R132H enzyme, NADPH consumption, diaphorase/resazurin fluorescence | 0.093% of 390,000 active | Potency, µM (top dose mostly 76.6 µM), hits mostly inhibitors; also: nearly all actives have a fitted effect of over 65% in size
# Target sequence (O75874 whole entry R132H, stated change not applied): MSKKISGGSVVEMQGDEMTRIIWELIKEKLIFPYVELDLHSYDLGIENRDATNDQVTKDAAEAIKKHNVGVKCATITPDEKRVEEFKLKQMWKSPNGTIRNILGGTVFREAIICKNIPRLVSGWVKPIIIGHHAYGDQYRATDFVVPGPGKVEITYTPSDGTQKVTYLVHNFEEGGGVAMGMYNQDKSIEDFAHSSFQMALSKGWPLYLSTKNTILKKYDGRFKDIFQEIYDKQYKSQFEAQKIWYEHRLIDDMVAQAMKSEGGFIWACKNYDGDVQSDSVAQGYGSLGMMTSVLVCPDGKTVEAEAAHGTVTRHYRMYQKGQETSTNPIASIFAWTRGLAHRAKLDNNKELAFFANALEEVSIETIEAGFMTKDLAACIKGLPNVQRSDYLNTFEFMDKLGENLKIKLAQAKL
#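 IDH1-R132H (0.5 ug/mL dispensed) in pH 7.5 Tris buffer was preincubated 30 min with compound, then given a substrate mix of 0.016 mM NADPH and 2 mM alpha-KG for 80 min at room temperature; remaining NADPH was read by diaphorase/resazurin fluorescence.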
# LDHA inh: blocks human lactate dehydrogenase A. P00338. purified LDHA, NADH/diaphorase-resazurin fluorescence; hits give low values. activity change, % (values are at about 110 or 230 µM). 0.15% of 480,000 active; in the data active = activity change below about -30%; inconclusive = mostly about -25% to -30%
#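 Resorufin fluorescence (ex540/em590), read at 0 and 20 min after diaphorase/resazurin addition, reports the NADH left after a 5 min room-temperature reaction of 2 nM human LDH5 with 0.06 mM NADH and 0.2 mM pyruvate.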
# ATXN2 expr inh: inhibitors of ATXN2 expression. HEK-293 ATXN2-luciferase reporter, luminescence, 24 h. Potency, µM (titrated, usually from 57 µM), most hits filed as inhibitors. 0.72% of 360,000 active; also: nearly all actives have a fitted effect of over 55% in size
#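 qHTS (up to 57 uM final) was run with 24 h compound exposure of reporter cells at 37 °C. Each well was multiplexed: SteadyGlo luminescence measured ATXN2-luciferase expression after a fluorogenic Gly-Phe-AFC viability readout (25 uM final).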
# HepG2 tox-1: HepG2 cytotoxicity, counter-screen for TGF-b inhibitors; HepG2 CAGA-GFP viability, ATP luminescence, 18 h; Potency, µM (titrated, usually from 46.1 µM), most hits filed as cytotoxic; 0.76% of 410,000 active
#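 HepG2 CAGA-GFP cells (1000/well, DMEM with 1% FBS) received compound, then TGF-beta at 500 pg/mL final, and were incubated 18 hours at 37 degrees C. Viability was read by CellTiter-Glo luminescence. Media-only wells were set as complete cell-killing and DMSO as no toxicity.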
# ATXN viability: viability counter-screen for ATXN expression inhibitors; Potency, µM (series often up to 56.7 µM), hits mostly cytotoxic; AID 651635; 0.49% of 400,000 active; S2 cells (HEK-293 line with an ATXN2-luciferase reporter) viability, CellTiter-Fluor protease fluorescence, 24 h; also: nearly all actives have a fitted effect of over 40% in size
# TGFb inhibitor: blocks TGF-b signaling. 1.2% of 410,000 active. Potency, µM (titrated, usually from 46.1 µM), most hits filed as inhibitors. HepG2 CAGA-GFP TGF-b/SMAD3 reporter, GFP fluorescence, 18 h; TGF-beta stimulated, 500 pg/mL final; also: nearly all actives have a fitted effect of over 65% in size
#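 TGF-beta reporter screen: HEPG2 CAGA-GFP, 1% FBS, 500 pg/mL TGF-beta final, 18 h; per-cell GFP summed per well; curves fitted and categorized by class.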
# TGFb confirm: TGF-b pathway inhibition, cherry-pick retest; Potency, µM (top dose mostly 46.1 µM), actives largely listed as inhibitors; shares compounds with TGFb inhibitor; HepG2 CAGA-GFP TGF-b reporter, GFP fluorescence, 18 h; cells stimulated with TGF-beta, 500 pg/mL; 63% of 1,600 active; AID 720534; also: nearly all actives have a fitted effect of over 65% in size
# HepG2 tox-2: toxic to HepG2 cells in TGF-b counterscreen; shares compounds with TGFb inhibitor; HepG2 CAGA-GFP viability, ATP luminescence, 18 h; cells stimulated with TGF-beta, 500 pg/mL; Potency, µM (top dose mostly 46.1 µM), actives largely listed as inhibitors; 27% of 1,600 active; AID 720535; also: nearly all actives have a fitted effect of over 70% in size
# CCL64 TGFb inh: blocks TGF-b signaling in CCL64 reporter cells | shares compounds with TGFb inhibitor | CCL64 CAGA-GFP reporter, TGF-b stimulated, GFP fluorescence, 18 h | Potency, µM (highest dose often 46.1 µM), hits mostly inhibitors | 41% of 1,600 active | AID 720536; also: nearly all actives have a fitted effect of over 65% in size
# COP TGFb inh: TGF-b inhibition validated with COP promoter; HepG2 COP-GFP TGF-b reporter, GFP fluorescence, 18 h; cells stimulated by added recombinant TGF-beta; Potency, µM (series often up to 46.1 µM), hits mostly inhibitors; AID 720537; 3% of 1,600 active; shares compounds with TGFb inhibitor; also: nearly all actives have a fitted effect of over 70% in size
# Hits are given with their value; – = inactive; ? = inconclusive; · = no result shown. Unless noted, calls follow the shape of the dose curve; as a rule, active = well fitted curve in the direction sought with a large enough effect; inconclusive = small, poorly fitted or top-dose-only effect, or another doubt; inactive = no such curve, though single readings can be large; an effect the other way counts as inactive or inconclusive.
SMILES,mIDH1 inhibitor,LDHA inh,ATXN2 expr inh,HepG2 tox-1,ATXN viability,TGFb inhibitor,TGFb confirm,HepG2 tox-2,CCL64 TGFb inh,COP TGFb inh
O=C(c1ccc(CSc2nc3ccncc3[nH]2)cc1)N1CCN(c2cccc(Cl)c2)CC1,–,–,?,–,?,7.94µM,16.4µM,?,?,–
COc1ccc(OC)c2sc(NC(=O)CCSc3ccccc3)nc12,–,–,–,–,–,–,·,·,·,·
CC1=C(C(N)=O)C(c2ccccc2Cl)n2nc(-c3ccc(O)cc3)nc2N1 (configuration not stated),·,–,·,·,·,·,·,·,·,·
CC(C)c1ccccc1OCC(=O)NC1CCCc2ccccc21 (configuration not stated),–,–,–,–,–,16µM,18µM,?,?,–
Cc1ccc(C(=O)CC2(O)C(=O)N(Cc3ccccc3)c3ccccc32)c(C)c1 (configuration not stated),–,–,–,–,–,?,·,·,·,·
CCN(CC)C(=O)[C@H]1C[C@H](CC(=O)NC/C=C(\C)CCC=C(C)C)C(=O)N2CCc3c([nH]c4cc(-c5ccco5)ccc34)[C@]12C,–,–,?,–,?,8.9µM,?,?,13µM,–
O=C(CN1CCN(Cc2ccc3c(c2)OCO3)CC1)Nc1ccc2c(c1)OCO2,–,–,–,–,–,–,·,·,·,·
CN(CC(=O)Nc1sc2c(c1C#N)CCCCC2)Cc1nc2ccccc2c(=O)[nH]1,–,–,–,–,–,–,·,·,·,·
CC1(C)CSC(=NCCc2ccccc2)N1,–,–,–,–,–,–,·,·,·,·
CCCc1nc2ccc(C)cn2c1Cc1ccccc1OC,·,–,?,–,·,?,·,·,·,·
CC(C(=O)N1CCc2ccccc21)N1CCN(c2cccc(C(F)(F)F)c2)CC1 (configuration not stated),–,–,–,–,–,7.1µM,?,–,?,–
CCN1CCN(c2ccc(S(=O)(=O)N3CCCCC3)cc2NC(=O)c2ccc([N+](=O)[O-])s2)CC1,–,–,25µM,–,?,8.9µM,16µM,?,?,?
O=C(Cc1csc(NC(=O)Nc2ccc(Cl)cc2)n1)NC1CCCC1,–,–,–,–,–,11µM,16µM,–,?,–
O=C(CSc1nnc(NC(=O)NC2CCCCC2)s1)Nc1ccccc1F,–,–,·,–,·,?,·,·,·,·
N#Cc1ccc(NC(=O)Nc2ccc(Oc3ccc(NC(=O)Nc4ccc(C#N)cc4)cc3)cc2)cc1,–,–,?,–,?,5.62µM,4.61µM,?,–,–
COc1cc(C(=O)Oc2ccccc2/C=N/NC(=O)c2ccc(C)cc2)cc(OC)c1OC,–,–,–,–,?,13µM,?,?,–,–
